AMA1 RON2 block – qHTS for Inhibitors of AMA1-RON; Towards Development of Antimalarial Drug Lead: Primary Screen; AlphaScreen AMA1-biotinylated RON2 peptide binding; AID 720542, 2013; Potency, µM (top dose mostly 58.2 µM), for the others: at the top dose activity change, negative = inhibition, actives largely listed as inhibitors; 0.2% of 360,000 active; Plasmodium falciparum AMA1 (3D7) - RON2 peptide interaction;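 note: 0% = vehicle wells and -100% = peptide control; nearly all actives have a fitted effect of over 45% in size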
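AMA1 (3D7) with his tag at 25 nM final met compounds first, then biotinylated RON2 peptide at 25 nM; detection used donor plus acceptor beads, 10 µg/mL apiece, read by AlphaScreen after 30 min at room temperature.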
Pf growth 96h – Primary qHTS for delayed death inhibitors of the malarial parasite plastid, 96 hour incubation | P. falciparum luciferase reporter growth, 96 h | Potency, µM (titrated, usually from 28.7 µM), inactives show top-dose activity change, negative = inhibition, most hits filed as inhibitors | 6.9% of 320,000 active; note: % is set by controls: 0 for no effect and ±100 for the full control effect
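P. falciparum expressing integrated firefly luciferase grown in erythrocytes (2% hematocrit, 0.05% parasitemia final) with compounds for 96 hours at 37 C, 5% CO2. Growth inhibition read as loss of luminescence after adding luciferase detection reagent.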
Pf growth 48h – Primary qHTS for delayed death inhibitors of the malarial parasite plastid, 48 hour incubation; Potency, µM (top dose mostly 28.7 µM), for inactives: top-dose activity change, negative = inhibition, hits mostly inhibitors; P. falciparum luciferase growth in erythrocytes, 48 h; 5.9% of 310,000 active; AID 504832, 2011; note: % is set by controls: 0 for no effect and ±100 for the full control effect
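Erythrocytes infected with P. falciparum carrying an integrated firefly luciferase reporter (2% hematocrit, 0.1% parasitemia final) were exposed to compounds in RPMI 1640 with 0.5% Albumax at 37 C, 5% CO2. Growth inhibition was scored as reduced luminescence.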
NS1 inh – qHTS Assay for Inhibitors of Influenza NS1 Protein Function | 0.4% of 270,000 active | Potency, µM (series often up to 46.1 µM), for the others: top-dose activity, positive = more growth; calls by dose curve; note: actives are rising curves; nearly all actives have a fitted effect of over 50% in size
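In this qHTS, NS1 from influenza A is expressed in budding yeast, where it slows growth. Cells are switched from glucose to 2% galactose medium (pH 6.0, -URA), treated with compound, and growth recovery is read at OD600.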
Sm TGR block – qHTS Assay for the Inhibitors of Schistosoma Mansoni Peroxiredoxins; 3% of 360,000 active; Potency, µM (doses to about 114 µM), for inactives: at the top dose activity change, negative = inhibition, usual class: inhibitors; purified TGR, DTNB reduction, TNB absorbance 405 nm; note: % is set by controls: 0 for no effect and ±100 for the full control effect; nearly all actives have a fitted effect of over 60% in size
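Kinetic colorimetric format: TGR-catalysed, NADPH-driven DTNB reduction monitored via TNB absorbance. Enzyme dispensed at 20 nM; compound exposure 15 min at room temperature before reaction start.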
Starred values were filed as active, the others as inactive. A selection: hits, their analogues and other compounds. The true share with any hit is near 11%. Unless noted, calls come from the whole dose curve; as a rule, active = well fitted curve in the direction sought with a large enough effect; inconclusive = small, poorly fitted or top-dose-only effect, or another doubt; inactive = no such curve, though single readings can be large; an effect the other way counts as inactive or inconclusive. Potency is the fitted concentration of half-maximal effect.

For N#Cc1ccccc1S(=O)(=O)N1CCN(CC(=O)NCC2(N3CCOCC3)CCCCC2)CC1 the results were AMA1 RON2 block 21.0%, Pf growth 96h 10.4µM*, Pf growth 48h inconclusive and Sm TGR block -18.1%.
`O=C(/C=C/c1ccccc1)NCCS(=O)(=O)N1CCN(c2ccccc2F)CC1` gave AMA1 RON2 block 2.6%, Pf growth 96h -5.1%, Pf growth 48h -22.6% and Sm TGR block -3.1%.
O=C(Nc1ccc(Cl)cc1)c1ccc(-c2ccccn2)s1 was read as AMA1 RON2 block 21.1%, Pf growth 96h 11.1%, Pf growth 48h 133.6%, NS1 inh 5.0% and Sm TGR block 13.1%.
`N=c1c[n+](C2CCCCC2)[n-]o1` gave AMA1 RON2 block 6.5%, Pf growth 96h 10.0%, Pf growth 48h -0.6% and Sm TGR block 1.6%.
`Cn1c(C(=O)N2CCN(Cc3ccc4c(c3)OCO4)CC2)cc2sccc21` gave AMA1 RON2 block -17.7%, Pf growth 96h 10.4µM*, Pf growth 48h inconclusive, NS1 inh -6.2% and Sm TGR block -5.8%.
For O=C(NCc1ccco1)C(c1ccccc1F)N(CC1CCCO1)C(=O)Cn1nnc2ccccc21 (centres undefined) the results were AMA1 RON2 block -2.2%, Pf growth 96h 5.5%, Pf growth 48h -10.6%, NS1 inh -0.3% and Sm TGR block -31.9%.
`Cn1ncc(SCc2ccccc2)c(Cl)c1=O` gave AMA1 RON2 block -4.3%, Pf growth 96h 5.0%, Pf growth 48h 25.3%, NS1 inh -0.1% and Sm TGR block 5.6%.
Screening CN(C(=O)COC(=O)Cc1ccc(Cl)cc1)C1CCCCC1 returned AMA1 RON2 block -16.0%.
Screening CC(=O)N(Cc1ccc2c(c1)OCO2)C1CC(=O)N(CCc2ccccc2)C1=O (centres undefined) returned AMA1 RON2 block -2.7%, Pf growth 96h inconclusive, Pf growth 48h 11.8%, NS1 inh 2.2% and Sm TGR block 22.4µM*.
`O=C(Nc1cccc2ccccc12)c1ccc(Cn2cc(Cl)cn2)cc1` gave AMA1 RON2 block 14.6%, Pf growth 96h 13.1µM*, Pf growth 48h inconclusive, NS1 inh 1.1% and Sm TGR block 12.5%.
`CC(C)C(c1nnnn1CC1CCCO1)N1CCN(C2CCCC2)CC1` (centres undefined) gave AMA1 RON2 block -0.8%, Pf growth 96h 13.1µM*, Pf growth 48h 6.2%, NS1 inh -15.4% and Sm TGR block -24.1%.
Screening COc1cccc2[nH]c(C(=O)NCC3CCCO3)cc12 (centres undefined) returned AMA1 RON2 block 0.0%, Pf growth 96h 32.7%, Pf growth 48h 16.2%, NS1 inh -1.7% and Sm TGR block 3.8%.
`COc1cc(OC)c(NC(=O)N2CCCn3nc(C)cc32)cc1Cl` gave Sm TGR block 8.1%.
Screening COCCNC(=O)c1ccccc1NC(=O)Nc1ccccc1 returned AMA1 RON2 block -1.9%, Pf growth 96h 7.38µM*, Pf growth 48h 30.3% and NS1 inh 3.2%.
Screening CC(C(=O)N1CCCC1)N(c1ccc(Cl)cc1)S(C)(=O)=O (centres undefined) returned AMA1 RON2 block -0.2%.
COc1ccc(OC)c(C(c2nnnn2C2CCCC2)N2CCN(c3ccc(F)cc3)CC2)c1 (centres undefined) was read as AMA1 RON2 block -28.7%, Pf growth 96h 23.5%, Pf growth 48h 11.7µM*, NS1 inh -1.4% and Sm TGR block -5.2%.
For COC(=O)C1=C(N)Oc2cc(C)[nH]c(=O)c2C1c1ccccc1OC (centres undefined) the results were AMA1 RON2 block 6.8%, Pf growth 96h 27.0%, Pf growth 48h -4.5%, NS1 inh -2.8% and Sm TGR block 0.0%.
Screening Oc1cccc2c3c(oc12)CCCC3 returned AMA1 RON2 block -16.8%.
`ClC(Cl)(Cl)c1nc(N/N=C/c2ccncc2)c2ccccc2n1` gave AMA1 RON2 block 16.5%, Pf growth 96h inconclusive, Pf growth 48h 2.33µM* and Sm TGR block 4.6%.
Screening COC(=O)C1=C(C)N(C)C(C)=C(C(=O)OC)C1c1ccc(Cl)cc1 returned AMA1 RON2 block -0.5%, Pf growth 96h 10.4µM*, Pf growth 48h inconclusive, NS1 inh -12.4% and Sm TGR block -7.9%.
For CCC(=NCc1cc(OC)cc(OC)c1)c1c(O)n(C2CCCCC2)c(=O)[nH]c1=O the results were AMA1 RON2 block -20.0%, Pf growth 96h 0.828µM*, Pf growth 48h inconclusive, NS1 inh 6.3% and Sm TGR block 18.2%.
`C=CCC(COCc1ccccc1)NS(=O)(=O)c1ccccc1Br` (centres undefined) gave AMA1 RON2 block 4.4%, Pf growth 96h inconclusive, Pf growth 48h 13.1µM*, NS1 inh -6.4% and Sm TGR block 10.3%.
COC(=O)[C@@]12C[C@@H](CC(=O)NCc3ccc(C)o3)C(=O)N(CCc3ccc(OC)c(OC)c3)C1=CCC(C)(C)C2 was read as AMA1 RON2 block 8.6%.
For Cc1c(C(=O)NCc2ccc(F)cc2)c(-c2ccccc2)nn1-c1ccccc1 the results were AMA1 RON2 block 2.4%, Pf growth 96h 5.86µM*, NS1 inh 5.8% and Sm TGR block -6.5%.
Screening N/C(=N\OC(=O)N1CCOCC1)c1ccc(Cl)cc1 returned AMA1 RON2 block 4.6%, Pf growth 96h inconclusive, Pf growth 48h 9.28µM*, NS1 inh -8.0% and Sm TGR block 1.0%.
O=c1oc(-c2ccc(Cl)cc2[N+](=O)[O-])nc2ccccc12 was read as AMA1 RON2 block -8.2%.
For CCOC(=O)c1ccc(S(=O)(=O)NNc2ccc(C(F)(F)F)cn2)cc1 the results were AMA1 RON2 block 117.7%.
Screening COc1ccc(-c2noc(CCC(=O)NCc3ccco3)n2)cc1 returned AMA1 RON2 block -3.4%, Pf growth 96h 26.4%, Pf growth 48h 24.0%, NS1 inh -4.7% and Sm TGR block 39.8µM*.
Screening CCCC(=O)Oc1ccc(N(C(=O)CCC)S(=O)(=O)c2cccc([N+](=O)[O-])c2)cc1 returned AMA1 RON2 block -8.2%, Pf growth 96h 4.65µM*, Pf growth 48h -8.6%, NS1 inh -16.1% and Sm TGR block -24.7%.
Screening O=C(O)c1cc2c(s1)CCCC2 returned AMA1 RON2 block 42.8%, Pf growth 96h 69.6%, Pf growth 48h 33.7%, NS1 inh -47.9% and Sm TGR block -0.4%.
For NS(=O)(=O)c1ccc(NC(=O)C2Cc3ccccc3CN2C(=O)c2ccco2)cc1 (centres undefined) the results were AMA1 RON2 block 7.3%, Pf growth 96h -25.9%, Pf growth 48h -3.0%, NS1 inh 10.0% and Sm TGR block 44.7µM*.

Bioassay records deposited in PubChem BioAssay by National Center for Advancing Translational Sciences (NCATS).
